Laboratory results: the supplement of paper PMC11732987, “Enantioselective OTUD7B fragment discovery through chemoproteomics screening and high-throughput optimisation” (Communications Chemistry, 2025)

Key:
Test in all cases: log2 ratio of Biotin-Ahx-Ub-VS probe labelling (fragment/DMSO); higher = less target engagement (more negative = stronger competition), active = hit call of the paper (q ≤ 0.05, log2 ratio ≤ -1)
Conditions in all cases: compound concentration: 200 uM; treatment time: 3 h
USP34 = USP34 (UniProt Q70CQ2)
Chain of USP34 (Q70CQ2 whole entry, the tested form may be a part): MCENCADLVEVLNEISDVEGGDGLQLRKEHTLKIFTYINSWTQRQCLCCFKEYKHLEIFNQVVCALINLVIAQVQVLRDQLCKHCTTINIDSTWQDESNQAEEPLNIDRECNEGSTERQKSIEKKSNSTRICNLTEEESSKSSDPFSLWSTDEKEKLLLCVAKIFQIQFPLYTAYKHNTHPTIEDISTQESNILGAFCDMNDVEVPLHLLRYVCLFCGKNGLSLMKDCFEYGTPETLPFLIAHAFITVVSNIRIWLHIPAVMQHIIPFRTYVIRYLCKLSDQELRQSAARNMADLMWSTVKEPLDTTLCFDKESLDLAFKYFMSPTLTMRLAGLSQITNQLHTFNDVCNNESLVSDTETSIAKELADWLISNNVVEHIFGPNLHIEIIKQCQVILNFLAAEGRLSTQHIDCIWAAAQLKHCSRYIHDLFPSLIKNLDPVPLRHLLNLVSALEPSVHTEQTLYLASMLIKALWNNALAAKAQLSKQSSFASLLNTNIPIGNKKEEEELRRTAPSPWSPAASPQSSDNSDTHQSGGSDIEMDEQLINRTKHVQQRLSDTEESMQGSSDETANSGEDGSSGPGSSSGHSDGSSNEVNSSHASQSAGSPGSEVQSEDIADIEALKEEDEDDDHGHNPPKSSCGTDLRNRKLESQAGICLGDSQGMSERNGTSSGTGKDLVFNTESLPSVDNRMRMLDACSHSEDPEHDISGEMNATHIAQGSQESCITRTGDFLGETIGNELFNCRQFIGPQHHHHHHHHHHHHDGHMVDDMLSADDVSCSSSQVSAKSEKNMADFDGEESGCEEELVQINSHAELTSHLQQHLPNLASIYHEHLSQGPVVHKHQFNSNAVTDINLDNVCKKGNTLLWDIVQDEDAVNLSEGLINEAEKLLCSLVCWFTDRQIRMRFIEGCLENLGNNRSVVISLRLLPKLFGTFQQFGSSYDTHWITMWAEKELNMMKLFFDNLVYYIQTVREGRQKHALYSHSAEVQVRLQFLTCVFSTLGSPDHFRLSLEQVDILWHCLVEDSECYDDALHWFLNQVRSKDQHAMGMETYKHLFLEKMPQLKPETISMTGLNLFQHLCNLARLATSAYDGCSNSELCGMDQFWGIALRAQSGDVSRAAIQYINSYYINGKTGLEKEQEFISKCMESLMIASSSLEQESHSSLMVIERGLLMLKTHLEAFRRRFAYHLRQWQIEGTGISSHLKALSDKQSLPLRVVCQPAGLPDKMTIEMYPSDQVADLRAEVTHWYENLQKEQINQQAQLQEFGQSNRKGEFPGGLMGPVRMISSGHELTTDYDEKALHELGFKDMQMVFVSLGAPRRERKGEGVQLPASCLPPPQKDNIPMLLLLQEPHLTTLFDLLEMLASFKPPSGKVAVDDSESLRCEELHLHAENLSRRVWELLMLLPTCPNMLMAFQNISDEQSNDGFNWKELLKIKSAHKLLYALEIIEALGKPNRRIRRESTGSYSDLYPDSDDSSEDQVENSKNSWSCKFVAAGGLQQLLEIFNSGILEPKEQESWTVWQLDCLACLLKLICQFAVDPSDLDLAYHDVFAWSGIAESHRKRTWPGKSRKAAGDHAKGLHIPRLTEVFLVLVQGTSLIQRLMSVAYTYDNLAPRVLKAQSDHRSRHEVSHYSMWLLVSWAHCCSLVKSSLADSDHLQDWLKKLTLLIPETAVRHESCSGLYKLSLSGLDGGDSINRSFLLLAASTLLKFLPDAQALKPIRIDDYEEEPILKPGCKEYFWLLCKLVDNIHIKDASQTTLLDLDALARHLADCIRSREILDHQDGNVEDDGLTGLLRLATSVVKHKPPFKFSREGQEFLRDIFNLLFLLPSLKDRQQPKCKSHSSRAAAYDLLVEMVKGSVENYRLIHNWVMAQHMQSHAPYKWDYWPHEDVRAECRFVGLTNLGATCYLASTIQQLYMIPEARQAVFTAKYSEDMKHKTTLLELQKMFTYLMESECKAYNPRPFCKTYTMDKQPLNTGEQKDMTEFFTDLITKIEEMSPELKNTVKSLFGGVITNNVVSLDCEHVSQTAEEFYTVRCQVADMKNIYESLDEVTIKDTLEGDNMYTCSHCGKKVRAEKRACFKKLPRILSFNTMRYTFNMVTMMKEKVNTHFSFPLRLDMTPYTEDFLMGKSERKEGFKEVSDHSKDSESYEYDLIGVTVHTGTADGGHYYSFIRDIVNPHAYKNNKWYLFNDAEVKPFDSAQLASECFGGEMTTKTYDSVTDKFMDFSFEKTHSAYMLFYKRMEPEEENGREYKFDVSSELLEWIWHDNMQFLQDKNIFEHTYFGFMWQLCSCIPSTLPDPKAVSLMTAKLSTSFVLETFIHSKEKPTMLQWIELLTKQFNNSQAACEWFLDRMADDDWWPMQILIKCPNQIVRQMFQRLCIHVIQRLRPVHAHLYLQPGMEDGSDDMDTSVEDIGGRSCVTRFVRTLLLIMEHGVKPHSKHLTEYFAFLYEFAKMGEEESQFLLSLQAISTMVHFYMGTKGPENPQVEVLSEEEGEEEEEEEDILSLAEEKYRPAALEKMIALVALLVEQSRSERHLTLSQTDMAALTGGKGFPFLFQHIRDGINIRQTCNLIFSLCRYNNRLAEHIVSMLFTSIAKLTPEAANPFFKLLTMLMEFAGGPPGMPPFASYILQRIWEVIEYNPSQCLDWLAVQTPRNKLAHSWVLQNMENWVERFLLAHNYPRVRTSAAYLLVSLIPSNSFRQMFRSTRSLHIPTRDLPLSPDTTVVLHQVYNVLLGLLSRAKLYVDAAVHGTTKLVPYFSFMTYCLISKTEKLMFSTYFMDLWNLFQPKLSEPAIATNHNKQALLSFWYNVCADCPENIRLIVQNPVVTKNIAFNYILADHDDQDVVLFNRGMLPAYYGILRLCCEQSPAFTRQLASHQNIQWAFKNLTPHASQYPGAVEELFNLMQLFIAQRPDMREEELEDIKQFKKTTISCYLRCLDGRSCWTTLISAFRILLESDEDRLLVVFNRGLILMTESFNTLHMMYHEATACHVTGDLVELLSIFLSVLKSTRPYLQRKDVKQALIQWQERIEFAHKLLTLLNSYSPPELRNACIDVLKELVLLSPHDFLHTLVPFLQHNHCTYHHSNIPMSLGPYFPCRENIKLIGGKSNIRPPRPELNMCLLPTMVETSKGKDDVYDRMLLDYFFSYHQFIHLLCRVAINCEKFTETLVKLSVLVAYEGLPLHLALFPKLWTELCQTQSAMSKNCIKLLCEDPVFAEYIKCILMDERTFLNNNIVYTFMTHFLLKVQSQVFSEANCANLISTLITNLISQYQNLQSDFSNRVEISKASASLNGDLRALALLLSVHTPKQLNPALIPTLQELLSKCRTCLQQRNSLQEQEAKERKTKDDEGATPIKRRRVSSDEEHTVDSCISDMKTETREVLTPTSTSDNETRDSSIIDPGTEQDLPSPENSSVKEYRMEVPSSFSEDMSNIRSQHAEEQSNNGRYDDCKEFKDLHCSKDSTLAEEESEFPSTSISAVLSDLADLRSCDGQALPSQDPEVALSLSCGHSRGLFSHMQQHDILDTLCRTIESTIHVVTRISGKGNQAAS
In short: (§1)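 HEK293T lysate in Tris/CHAPS/IGEPAL buffer with protease inhibitors (495 µg per sample) was given fragment at 200 µM or vehicle for 3 h, in triplicate. It then received Biotin-Ahx-Ub-VS at 0.5 µM final for 1 h. Labelled DUBs were NeutrAvidin-enriched, digested with LysC and trypsin, and run by diaPASEF LC-MS/MS. Values are average log2 fragment/vehicle ratios by unpaired t-test on global-median-normalised Spectronaut quantities of proteins with ≥2 unique peptides.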

USP36 = biological target: T1, USP36 (UniProt Q9P275)
T1 sequence (whole entry): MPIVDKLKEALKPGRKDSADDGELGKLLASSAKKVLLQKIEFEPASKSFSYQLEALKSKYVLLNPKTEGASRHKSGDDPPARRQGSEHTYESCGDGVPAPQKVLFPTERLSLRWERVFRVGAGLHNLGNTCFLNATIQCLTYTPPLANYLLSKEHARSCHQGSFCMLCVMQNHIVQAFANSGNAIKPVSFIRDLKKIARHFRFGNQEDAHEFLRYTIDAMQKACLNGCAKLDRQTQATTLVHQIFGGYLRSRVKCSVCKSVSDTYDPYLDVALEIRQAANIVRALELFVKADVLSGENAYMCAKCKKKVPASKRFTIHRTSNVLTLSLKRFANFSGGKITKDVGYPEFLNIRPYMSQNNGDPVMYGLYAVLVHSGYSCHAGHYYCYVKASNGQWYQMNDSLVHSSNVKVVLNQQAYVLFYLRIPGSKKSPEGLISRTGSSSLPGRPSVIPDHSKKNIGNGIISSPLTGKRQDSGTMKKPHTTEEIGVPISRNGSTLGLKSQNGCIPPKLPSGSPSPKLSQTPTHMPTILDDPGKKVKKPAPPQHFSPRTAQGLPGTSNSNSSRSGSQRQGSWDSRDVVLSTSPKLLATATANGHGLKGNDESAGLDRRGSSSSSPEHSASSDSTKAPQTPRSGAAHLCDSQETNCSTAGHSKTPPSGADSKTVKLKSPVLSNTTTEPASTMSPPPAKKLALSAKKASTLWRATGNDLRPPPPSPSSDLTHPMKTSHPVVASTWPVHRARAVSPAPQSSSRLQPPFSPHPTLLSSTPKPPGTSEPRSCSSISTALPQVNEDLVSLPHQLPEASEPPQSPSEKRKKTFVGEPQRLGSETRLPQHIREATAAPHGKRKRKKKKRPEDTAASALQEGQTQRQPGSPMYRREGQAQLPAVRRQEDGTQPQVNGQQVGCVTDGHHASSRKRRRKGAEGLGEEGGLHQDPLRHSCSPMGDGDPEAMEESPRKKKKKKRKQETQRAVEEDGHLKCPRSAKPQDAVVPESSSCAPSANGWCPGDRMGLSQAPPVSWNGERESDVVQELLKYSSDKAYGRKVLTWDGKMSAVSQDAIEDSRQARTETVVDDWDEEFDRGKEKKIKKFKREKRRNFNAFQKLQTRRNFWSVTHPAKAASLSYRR
In short: as §1

USP38 = biological target: T2, USP38 (UniProt Q8NB14)
T2 sequence (whole entry): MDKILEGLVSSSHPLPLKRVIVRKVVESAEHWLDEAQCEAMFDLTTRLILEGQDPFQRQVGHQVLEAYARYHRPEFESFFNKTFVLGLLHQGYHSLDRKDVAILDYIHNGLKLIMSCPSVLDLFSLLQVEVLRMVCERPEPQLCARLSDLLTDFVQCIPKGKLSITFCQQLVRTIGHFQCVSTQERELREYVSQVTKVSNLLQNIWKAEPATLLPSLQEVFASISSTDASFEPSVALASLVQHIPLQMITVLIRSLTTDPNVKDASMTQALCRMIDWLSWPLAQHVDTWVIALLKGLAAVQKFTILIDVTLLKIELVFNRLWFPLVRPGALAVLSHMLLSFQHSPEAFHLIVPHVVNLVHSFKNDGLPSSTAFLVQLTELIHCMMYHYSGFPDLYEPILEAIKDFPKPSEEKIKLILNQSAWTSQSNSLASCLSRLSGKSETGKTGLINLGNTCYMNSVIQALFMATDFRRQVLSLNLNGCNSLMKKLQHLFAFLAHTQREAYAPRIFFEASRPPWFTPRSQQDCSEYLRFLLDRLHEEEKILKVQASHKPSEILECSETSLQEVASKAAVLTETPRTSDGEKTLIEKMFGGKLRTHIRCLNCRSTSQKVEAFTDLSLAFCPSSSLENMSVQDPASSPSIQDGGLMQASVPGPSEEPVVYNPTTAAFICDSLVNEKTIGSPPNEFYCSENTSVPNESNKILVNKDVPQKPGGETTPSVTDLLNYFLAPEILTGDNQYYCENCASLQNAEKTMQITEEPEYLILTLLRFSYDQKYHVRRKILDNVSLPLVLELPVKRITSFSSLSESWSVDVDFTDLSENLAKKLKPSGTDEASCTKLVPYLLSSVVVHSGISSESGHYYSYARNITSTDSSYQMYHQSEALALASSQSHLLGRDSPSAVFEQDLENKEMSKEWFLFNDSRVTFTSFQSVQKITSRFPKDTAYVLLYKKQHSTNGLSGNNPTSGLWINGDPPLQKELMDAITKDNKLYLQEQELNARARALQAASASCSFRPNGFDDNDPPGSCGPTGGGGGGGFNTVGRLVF
In short: as §1

USP39 = biological target: T3, USP39 (UniProt Q53GS9)
T3 sequence (whole entry): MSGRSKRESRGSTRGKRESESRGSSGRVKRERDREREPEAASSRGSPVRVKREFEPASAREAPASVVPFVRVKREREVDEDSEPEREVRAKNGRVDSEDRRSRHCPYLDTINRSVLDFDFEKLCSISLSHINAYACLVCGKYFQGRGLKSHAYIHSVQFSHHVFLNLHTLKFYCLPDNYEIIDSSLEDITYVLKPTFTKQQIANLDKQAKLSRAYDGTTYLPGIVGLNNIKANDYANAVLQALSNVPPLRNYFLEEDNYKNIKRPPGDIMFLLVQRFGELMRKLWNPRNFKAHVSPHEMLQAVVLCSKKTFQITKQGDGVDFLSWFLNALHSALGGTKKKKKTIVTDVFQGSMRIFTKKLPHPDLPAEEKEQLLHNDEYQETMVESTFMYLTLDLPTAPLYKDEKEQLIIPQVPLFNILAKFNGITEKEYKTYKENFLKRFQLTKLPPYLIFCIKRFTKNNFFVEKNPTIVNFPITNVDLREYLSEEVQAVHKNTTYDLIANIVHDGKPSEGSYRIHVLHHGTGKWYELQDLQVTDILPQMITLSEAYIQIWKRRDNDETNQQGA
In short: as §1

USP4 = biological target: T4, USP4 (UniProt Q13107)
T4 sequence (whole entry): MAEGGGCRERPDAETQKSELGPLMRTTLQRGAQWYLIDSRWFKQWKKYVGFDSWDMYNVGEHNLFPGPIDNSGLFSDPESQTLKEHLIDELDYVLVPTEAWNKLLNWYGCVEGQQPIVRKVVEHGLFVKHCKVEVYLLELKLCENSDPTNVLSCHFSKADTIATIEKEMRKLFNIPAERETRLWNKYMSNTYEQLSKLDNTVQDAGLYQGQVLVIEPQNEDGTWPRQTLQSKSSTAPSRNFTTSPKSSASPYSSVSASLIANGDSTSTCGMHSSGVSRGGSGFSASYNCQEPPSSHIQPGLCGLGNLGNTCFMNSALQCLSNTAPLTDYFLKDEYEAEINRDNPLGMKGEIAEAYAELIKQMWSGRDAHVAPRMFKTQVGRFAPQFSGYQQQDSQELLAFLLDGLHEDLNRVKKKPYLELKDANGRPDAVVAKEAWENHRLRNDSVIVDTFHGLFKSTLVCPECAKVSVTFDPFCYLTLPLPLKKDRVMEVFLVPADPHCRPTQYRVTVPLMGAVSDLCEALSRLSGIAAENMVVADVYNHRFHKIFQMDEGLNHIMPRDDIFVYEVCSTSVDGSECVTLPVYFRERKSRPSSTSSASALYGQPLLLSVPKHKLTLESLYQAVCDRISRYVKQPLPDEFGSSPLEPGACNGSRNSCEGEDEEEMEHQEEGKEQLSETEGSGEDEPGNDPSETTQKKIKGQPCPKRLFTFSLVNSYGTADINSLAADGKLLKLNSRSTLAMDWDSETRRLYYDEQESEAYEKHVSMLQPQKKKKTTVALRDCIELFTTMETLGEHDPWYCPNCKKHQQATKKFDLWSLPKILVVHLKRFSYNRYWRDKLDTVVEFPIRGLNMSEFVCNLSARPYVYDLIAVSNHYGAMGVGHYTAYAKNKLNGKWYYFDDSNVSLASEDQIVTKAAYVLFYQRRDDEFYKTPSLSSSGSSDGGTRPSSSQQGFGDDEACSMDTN
In short: as §1

Measured: log2 ratio of Biotin-Ahx-Ub-VS probe labelling

COc1ccc(Cl)cc1NC(=O)CCl
inactive: USP34 -0.301 | USP36 -0.44 | USP38 -0.283 | USP39 0.264 | USP4 -0.469
